Results as given in article PMC7862700, “An all-to-all approach to the identification of sequence-specific readers for epigenetic DNA modifications on cytosine”.

What was measured:
Test in all cases: DAPPL (digital affinity profiling via proximity ligation, sequencing); 10 mM Tris-HCl pH 7.5, 50 mM NaCl, 1 mM DTT, 4% glycerol, room temperature, 30 min; GST-TFs on glutathione beads, 16-mer random dsDNA library, 0.1% formaldehyde crosslink after washing; high values mean tight binding
FEV = target: T1, FEV (Homo sapiens, UniProt Q99581 1-238); conditions: protein: recombinant; tags: N-terminal GST; dsDNA, one strand shown
T1 sequence: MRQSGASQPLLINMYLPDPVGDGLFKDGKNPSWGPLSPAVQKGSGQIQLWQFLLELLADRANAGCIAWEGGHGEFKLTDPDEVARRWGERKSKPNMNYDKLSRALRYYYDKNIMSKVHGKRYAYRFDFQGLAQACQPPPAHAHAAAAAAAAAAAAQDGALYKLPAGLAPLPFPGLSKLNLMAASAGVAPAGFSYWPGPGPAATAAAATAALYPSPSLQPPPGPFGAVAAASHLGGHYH
In short: (§1)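 In yeast, human transcription factors were expressed with a GST fusion, then pulled down on glutathione beads and given DNA barcodes. Pooled with a tag-only sample, they were exposed to 200 nmole of a 16-mer random double-stranded DNA library (Tris/NaCl/DTT/glycerol buffer, room temperature, 30 min), washed, crosslinked with 0.1% formaldehyde, proximity-ligated using BsaI/T4 ligase for 1 h at 37 °C, PCR-amplified and read on an Illumina NextSeq500. Each hexamer's frequency of reads for a factor, divided by the matching frequency for the tag-only sample, gives the binding signal.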

ETV5 = ETV5 (Homo sapiens, UniProt P41161 1-510); conditions: protein: recombinant; tags: N-terminal GST; dsDNA, one strand shown
In short: as §1

HSF1 = HSF1 (Homo sapiens, UniProt Q00613 1-529); conditions: protein: recombinant; tags: N-terminal GST; chain copies: 3; dsDNA, one strand shown
In short: as §1

SPIC = target: T2, SPIC (Homo sapiens, UniProt Q8N5J4 1-248); conditions: protein: recombinant; tags: N-terminal GST; dsDNA, one strand shown
T2 sequence: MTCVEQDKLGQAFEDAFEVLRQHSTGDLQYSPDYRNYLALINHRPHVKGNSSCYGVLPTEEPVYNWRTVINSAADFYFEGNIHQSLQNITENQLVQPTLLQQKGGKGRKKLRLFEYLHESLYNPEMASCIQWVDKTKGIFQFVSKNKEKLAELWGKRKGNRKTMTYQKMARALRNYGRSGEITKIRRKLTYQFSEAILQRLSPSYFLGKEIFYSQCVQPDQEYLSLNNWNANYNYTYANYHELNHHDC
In short: as §1

ELF4 = ELF4 (Homo sapiens, UniProt Q99607 1-663); conditions: protein: recombinant; tags: N-terminal GST; dsDNA, one strand shown
In short: as §1

ELK4 = target: T3, ELK4 (Homo sapiens, UniProt P28324-2 1-405); conditions: protein: recombinant; tags: N-terminal GST; dsDNA, one strand shown
T3 sequence: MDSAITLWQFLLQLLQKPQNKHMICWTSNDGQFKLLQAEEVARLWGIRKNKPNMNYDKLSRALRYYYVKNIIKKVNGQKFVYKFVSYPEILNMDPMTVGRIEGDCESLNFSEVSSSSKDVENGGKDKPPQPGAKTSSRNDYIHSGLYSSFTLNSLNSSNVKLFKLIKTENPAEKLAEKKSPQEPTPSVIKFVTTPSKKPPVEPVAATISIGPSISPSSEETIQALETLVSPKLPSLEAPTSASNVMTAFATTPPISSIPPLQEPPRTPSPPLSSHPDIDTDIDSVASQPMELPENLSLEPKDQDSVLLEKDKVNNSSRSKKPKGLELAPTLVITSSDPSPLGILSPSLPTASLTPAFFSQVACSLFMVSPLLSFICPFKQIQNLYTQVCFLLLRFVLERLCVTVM
In short: as §1

ETV2 = target: T4, ETV2 (Homo sapiens, UniProt O00321 1-342); conditions: protein: recombinant; tags: N-terminal GST; dsDNA, one strand shown
T4 sequence: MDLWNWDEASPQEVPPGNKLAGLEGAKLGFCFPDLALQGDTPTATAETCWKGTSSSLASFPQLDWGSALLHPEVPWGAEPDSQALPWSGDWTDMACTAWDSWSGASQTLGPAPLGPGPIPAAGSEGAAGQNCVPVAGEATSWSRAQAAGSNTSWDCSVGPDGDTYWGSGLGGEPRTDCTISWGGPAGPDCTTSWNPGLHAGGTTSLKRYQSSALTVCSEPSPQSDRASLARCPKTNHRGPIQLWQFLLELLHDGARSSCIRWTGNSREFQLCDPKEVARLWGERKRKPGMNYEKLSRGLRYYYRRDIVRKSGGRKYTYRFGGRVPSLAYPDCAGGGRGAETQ
In short: as §1

ELF3 = target: T5, ELF3 (Homo sapiens, UniProt P78545 1-371); conditions: protein: recombinant; tags: N-terminal GST; dsDNA, one strand shown
T5 sequence: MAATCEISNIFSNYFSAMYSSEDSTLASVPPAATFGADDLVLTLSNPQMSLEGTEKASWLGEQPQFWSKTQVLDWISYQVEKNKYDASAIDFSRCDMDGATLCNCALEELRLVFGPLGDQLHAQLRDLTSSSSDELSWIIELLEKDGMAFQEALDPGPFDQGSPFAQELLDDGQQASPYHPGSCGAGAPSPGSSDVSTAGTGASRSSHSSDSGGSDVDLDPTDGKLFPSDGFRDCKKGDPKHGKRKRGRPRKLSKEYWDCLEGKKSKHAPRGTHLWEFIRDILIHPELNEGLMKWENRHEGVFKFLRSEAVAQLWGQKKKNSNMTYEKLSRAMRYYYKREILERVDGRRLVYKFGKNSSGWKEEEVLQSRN
In short: as §1

CRX = CRX (Homo sapiens, UniProt O43186 1-299); conditions: protein: recombinant; tags: N-terminal GST; dsDNA, one strand shown
In short: as §1

ETV1 = ETV1 (Homo sapiens, UniProt P50549 1-477); conditions: protein: recombinant; tags: N-terminal GST; dsDNA, one strand shown
In short: as §1

ERF = target: T6, ERF (Homo sapiens, UniProt P50548 1-548); conditions: protein: recombinant; tags: N-terminal GST; dsDNA, one strand shown
T6 sequence: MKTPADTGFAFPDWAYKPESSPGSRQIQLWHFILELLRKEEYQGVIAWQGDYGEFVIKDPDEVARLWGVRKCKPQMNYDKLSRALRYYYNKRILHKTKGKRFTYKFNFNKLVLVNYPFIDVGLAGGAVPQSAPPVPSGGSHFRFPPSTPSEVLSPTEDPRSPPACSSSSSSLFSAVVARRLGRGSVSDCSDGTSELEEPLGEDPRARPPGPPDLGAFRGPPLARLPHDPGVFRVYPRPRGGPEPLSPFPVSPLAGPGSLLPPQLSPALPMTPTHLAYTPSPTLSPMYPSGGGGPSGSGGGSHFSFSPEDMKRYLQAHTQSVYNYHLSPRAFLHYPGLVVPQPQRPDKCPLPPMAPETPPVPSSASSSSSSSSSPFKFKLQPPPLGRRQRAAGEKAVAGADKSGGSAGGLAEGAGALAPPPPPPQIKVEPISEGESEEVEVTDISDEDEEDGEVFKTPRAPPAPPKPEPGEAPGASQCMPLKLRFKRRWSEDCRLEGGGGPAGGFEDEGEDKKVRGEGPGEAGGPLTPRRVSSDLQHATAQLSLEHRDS
In short: as §1

ETV3L = target: T7, ETV3L (Homo sapiens, UniProt Q6ZN32 1-361); conditions: protein: recombinant; tags: N-terminal GST; dsDNA, one strand shown
T7 sequence: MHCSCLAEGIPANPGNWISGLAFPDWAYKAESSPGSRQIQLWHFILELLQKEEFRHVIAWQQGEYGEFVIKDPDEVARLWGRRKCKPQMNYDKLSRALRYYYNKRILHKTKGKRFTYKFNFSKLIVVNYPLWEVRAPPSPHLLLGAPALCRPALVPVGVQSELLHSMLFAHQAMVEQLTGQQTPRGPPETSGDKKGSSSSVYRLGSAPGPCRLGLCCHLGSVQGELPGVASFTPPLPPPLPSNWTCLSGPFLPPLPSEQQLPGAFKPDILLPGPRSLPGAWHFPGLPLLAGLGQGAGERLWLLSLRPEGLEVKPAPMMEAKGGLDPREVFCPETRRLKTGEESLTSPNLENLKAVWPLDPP
In short: as §1

ETS2 = target: T8, ETS2 (Homo sapiens, UniProt P15036 1-469); conditions: protein: recombinant; tags: N-terminal GST; dsDNA, one strand shown
T8 sequence: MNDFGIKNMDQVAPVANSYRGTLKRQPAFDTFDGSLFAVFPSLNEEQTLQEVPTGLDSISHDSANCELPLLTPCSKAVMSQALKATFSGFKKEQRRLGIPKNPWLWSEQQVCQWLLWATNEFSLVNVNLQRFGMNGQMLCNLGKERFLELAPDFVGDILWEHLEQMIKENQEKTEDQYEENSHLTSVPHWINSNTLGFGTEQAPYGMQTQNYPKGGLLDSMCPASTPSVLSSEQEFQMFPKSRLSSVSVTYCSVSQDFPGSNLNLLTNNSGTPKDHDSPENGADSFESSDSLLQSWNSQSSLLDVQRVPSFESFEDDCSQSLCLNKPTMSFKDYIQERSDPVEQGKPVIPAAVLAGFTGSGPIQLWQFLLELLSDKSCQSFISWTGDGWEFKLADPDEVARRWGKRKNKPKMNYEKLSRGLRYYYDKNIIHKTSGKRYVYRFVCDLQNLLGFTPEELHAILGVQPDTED
In short: as §1

SPDEF = target: T9, SPDEF (Homo sapiens, UniProt O95238 1-335); conditions: protein: recombinant; tags: N-terminal GST; dsDNA, one strand shown
T9 sequence: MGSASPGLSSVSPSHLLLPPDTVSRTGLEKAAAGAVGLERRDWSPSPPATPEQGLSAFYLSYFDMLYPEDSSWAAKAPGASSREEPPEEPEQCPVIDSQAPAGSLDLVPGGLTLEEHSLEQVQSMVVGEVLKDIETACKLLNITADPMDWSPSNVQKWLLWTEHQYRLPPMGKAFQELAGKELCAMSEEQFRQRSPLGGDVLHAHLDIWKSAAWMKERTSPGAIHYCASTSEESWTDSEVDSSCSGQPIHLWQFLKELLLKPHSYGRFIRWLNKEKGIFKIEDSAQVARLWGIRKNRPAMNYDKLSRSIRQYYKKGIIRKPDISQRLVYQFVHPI
In short: as §1

ETV7 = target: T10, ETV7 (Homo sapiens, UniProt Q9Y603 1-341); conditions: protein: recombinant; tags: N-terminal GST; dsDNA, one strand shown
T10 sequence: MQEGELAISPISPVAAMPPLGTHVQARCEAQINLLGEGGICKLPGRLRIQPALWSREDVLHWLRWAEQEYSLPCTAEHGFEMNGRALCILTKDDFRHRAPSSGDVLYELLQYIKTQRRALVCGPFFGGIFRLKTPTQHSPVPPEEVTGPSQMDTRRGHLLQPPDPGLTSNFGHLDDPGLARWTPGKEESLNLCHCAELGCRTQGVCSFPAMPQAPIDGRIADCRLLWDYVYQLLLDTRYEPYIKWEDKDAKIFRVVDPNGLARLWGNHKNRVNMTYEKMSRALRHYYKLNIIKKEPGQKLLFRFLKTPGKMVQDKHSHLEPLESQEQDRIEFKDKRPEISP
In short: as §1

ELF5 = target: T11, ELF5 (Homo sapiens, UniProt Q9UKW6-2 1-255); conditions: protein: recombinant; tags: N-terminal GST; dsDNA, one strand shown
T11 sequence: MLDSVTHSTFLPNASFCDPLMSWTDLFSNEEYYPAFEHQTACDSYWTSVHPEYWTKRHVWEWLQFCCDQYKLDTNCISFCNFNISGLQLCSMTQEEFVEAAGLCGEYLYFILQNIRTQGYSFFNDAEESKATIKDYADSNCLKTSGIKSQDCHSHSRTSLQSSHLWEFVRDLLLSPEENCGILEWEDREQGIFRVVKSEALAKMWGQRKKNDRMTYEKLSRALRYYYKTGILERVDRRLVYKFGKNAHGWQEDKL
In short: as §1

ETV3 = target: T12, ETV3 (Homo sapiens, UniProt P41162-2 1-143); conditions: protein: recombinant; tags: N-terminal GST; dsDNA, one strand shown
T12 sequence: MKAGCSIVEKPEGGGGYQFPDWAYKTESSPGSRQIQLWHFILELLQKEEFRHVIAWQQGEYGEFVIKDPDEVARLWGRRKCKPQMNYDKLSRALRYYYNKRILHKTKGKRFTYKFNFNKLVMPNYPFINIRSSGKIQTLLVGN
In short: as §1

ETV6 = ETV6 (Homo sapiens, UniProt P41212 1-452); conditions: protein: recombinant; tags: N-terminal GST; dsDNA, one strand shown
In short: as §1

Chain of CRX (O43186 whole entry): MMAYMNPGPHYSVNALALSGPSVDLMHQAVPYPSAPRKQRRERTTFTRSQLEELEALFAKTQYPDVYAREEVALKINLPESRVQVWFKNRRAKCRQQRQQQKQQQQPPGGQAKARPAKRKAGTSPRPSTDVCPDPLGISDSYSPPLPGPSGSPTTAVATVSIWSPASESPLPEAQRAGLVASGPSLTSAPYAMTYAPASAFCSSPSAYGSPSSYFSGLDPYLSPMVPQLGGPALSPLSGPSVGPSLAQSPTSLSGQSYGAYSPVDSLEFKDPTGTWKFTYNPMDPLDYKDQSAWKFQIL
Chain of HSF1 (Q00613 whole entry): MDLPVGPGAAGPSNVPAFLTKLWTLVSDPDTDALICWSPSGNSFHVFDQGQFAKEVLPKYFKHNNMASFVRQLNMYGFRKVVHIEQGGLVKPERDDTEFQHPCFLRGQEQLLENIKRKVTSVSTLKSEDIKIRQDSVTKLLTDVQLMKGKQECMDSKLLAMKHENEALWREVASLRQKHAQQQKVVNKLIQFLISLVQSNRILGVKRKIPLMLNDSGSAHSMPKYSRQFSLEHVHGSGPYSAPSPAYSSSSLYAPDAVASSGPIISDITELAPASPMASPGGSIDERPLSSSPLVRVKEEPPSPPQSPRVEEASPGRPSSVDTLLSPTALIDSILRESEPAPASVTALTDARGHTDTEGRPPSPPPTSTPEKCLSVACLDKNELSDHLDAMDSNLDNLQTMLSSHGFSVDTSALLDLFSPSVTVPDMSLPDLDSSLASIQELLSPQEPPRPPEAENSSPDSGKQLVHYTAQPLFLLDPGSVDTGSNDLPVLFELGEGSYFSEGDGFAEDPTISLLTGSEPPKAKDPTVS
Chain of ELF4 (Q99607 whole entry): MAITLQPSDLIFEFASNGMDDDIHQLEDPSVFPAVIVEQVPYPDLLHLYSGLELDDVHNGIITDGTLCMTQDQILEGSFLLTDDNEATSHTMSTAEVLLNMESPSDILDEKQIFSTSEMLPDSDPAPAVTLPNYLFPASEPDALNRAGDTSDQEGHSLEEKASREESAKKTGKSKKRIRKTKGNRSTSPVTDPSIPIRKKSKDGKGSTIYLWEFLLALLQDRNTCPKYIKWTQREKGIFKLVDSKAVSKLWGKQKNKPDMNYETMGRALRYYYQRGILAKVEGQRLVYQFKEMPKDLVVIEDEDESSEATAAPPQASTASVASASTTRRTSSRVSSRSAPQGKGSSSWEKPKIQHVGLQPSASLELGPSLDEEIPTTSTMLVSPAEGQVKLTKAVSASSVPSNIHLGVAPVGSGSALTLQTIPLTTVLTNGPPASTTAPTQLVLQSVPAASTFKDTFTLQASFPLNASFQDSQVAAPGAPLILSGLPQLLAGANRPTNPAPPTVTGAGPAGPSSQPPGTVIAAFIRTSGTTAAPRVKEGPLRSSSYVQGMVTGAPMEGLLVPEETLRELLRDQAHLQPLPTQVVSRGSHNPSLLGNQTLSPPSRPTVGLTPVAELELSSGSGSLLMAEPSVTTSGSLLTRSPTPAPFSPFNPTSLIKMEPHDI
Chain of ETV6 (P41212 whole entry): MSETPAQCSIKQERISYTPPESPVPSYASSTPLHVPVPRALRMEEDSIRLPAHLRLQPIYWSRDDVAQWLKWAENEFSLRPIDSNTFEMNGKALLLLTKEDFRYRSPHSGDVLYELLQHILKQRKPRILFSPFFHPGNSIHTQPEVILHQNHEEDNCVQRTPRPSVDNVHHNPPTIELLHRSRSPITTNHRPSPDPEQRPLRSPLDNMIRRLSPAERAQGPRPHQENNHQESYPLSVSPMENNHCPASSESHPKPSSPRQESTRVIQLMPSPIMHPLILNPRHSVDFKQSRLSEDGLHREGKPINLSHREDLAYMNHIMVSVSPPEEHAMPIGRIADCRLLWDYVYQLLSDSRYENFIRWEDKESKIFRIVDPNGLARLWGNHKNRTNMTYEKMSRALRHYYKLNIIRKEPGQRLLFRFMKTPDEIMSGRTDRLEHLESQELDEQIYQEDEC
Chain of ETV5 (P41161 whole entry): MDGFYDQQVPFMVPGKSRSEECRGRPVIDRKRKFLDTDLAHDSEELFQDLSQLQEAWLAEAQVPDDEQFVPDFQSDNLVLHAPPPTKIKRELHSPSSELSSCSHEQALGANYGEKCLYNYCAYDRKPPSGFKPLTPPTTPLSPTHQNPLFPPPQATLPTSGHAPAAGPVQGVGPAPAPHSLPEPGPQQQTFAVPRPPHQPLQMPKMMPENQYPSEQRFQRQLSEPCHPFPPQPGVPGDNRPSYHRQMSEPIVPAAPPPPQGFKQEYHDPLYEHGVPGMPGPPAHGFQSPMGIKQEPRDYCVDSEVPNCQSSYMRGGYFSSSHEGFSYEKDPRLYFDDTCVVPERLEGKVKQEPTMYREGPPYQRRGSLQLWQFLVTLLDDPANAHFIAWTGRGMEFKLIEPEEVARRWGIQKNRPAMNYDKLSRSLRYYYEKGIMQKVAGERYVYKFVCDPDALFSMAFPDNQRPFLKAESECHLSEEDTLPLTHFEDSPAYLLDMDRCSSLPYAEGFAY
Chain of ETV1 (P50549 whole entry): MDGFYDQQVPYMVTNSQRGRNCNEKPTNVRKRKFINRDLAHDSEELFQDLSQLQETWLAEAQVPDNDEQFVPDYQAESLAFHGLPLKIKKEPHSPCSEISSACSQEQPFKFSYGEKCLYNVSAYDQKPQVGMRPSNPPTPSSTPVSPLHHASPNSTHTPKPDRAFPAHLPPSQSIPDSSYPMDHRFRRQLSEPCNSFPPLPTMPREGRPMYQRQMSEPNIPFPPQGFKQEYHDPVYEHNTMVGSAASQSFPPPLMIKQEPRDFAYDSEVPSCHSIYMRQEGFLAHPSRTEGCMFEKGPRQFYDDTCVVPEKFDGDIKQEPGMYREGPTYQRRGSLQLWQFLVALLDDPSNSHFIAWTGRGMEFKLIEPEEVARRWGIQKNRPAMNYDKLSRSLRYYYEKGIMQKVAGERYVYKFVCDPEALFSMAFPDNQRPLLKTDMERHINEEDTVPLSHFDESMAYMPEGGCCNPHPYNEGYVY

Sequence	binding signal (FEV)	binding signal (ETV5)	binding signal (HSF1)	binding signal (SPIC)	binding signal (ELF4)	binding signal (ELK4)	binding signal (ETV2)	binding signal (ELF3)	binding signal (CRX)	binding signal (ETV1)	binding signal (ERF)	binding signal (ETV3L)	binding signal (ETS2)	binding signal (SPDEF)	binding signal (ETV7)	binding signal (ELF5)	binding signal (ETV3)	binding signal (ETV6)
CATACT	1.27 fold enrichment (6-mer frequency, TF over GST control)	1.2 fold enrichment (6-mer frequency, TF over GST control)	1.2 fold enrichment (6-mer frequency, TF over GST control)	1.23 fold enrichment (6-mer frequency, TF over GST control)	1.35 fold enrichment (6-mer frequency, TF over GST control)	1.34 fold enrichment (6-mer frequency, TF over GST control)	1.47 fold enrichment (6-mer frequency, TF over GST control)	1.34 fold enrichment (6-mer frequency, TF over GST control)	1.24 fold enrichment (6-mer frequency, TF over GST control)	1.33 fold enrichment (6-mer frequency, TF over GST control)	1.3 fold enrichment (6-mer frequency, TF over GST control)	1.33 fold enrichment (6-mer frequency, TF over GST control)	1.32 fold enrichment (6-mer frequency, TF over GST control)	1.23 fold enrichment (6-mer frequency, TF over GST control)	1.28 fold enrichment (6-mer frequency, TF over GST control)	1.27 fold enrichment (6-mer frequency, TF over GST control)	1.36 fold enrichment (6-mer frequency, TF over GST control)	1.26 fold enrichment (6-mer frequency, TF over GST control)
AAGTAT	1.34 fold enrichment (6-mer frequency, TF over GST control)	1.38 fold enrichment (6-mer frequency, TF over GST control)	1.38 fold enrichment (6-mer frequency, TF over GST control)	1.49 fold enrichment (6-mer frequency, TF over GST control)	1.4 fold enrichment (6-mer frequency, TF over GST control)	1.31 fold enrichment (6-mer frequency, TF over GST control)	1.42 fold enrichment (6-mer frequency, TF over GST control)	1.35 fold enrichment (6-mer frequency, TF over GST control)	1.57 fold enrichment (6-mer frequency, TF over GST control)	1.44 fold enrichment (6-mer frequency, TF over GST control)	1.38 fold enrichment (6-mer frequency, TF over GST control)	1.47 fold enrichment (6-mer frequency, TF over GST control)	1.46 fold enrichment (6-mer frequency, TF over GST control)	1.31 fold enrichment (6-mer frequency, TF over GST control)	1.5 fold enrichment (6-mer frequency, TF over GST control)	1.56 fold enrichment (6-mer frequency, TF over GST control)	1.46 fold enrichment (6-mer frequency, TF over GST control)	1.58 fold enrichment (6-mer frequency, TF over GST control)
